Source: PubChem BioAssay (National Center for Advancing Translational Sciences (NCATS))
LMNA splice mod = LMNA splicing modulation; AID 1487; HeLa LMNA splicing GFP/RFP minigene ratio, 48 h; 200,000 tested, 0.01% active; Potency, µM (titrated, usually from 46.1 µM), for inactives: at the top dose ratio change, negative = inhibition, actives largely listed as inhibitors; active = well fitted inhibition curve with a large enough effect in the signal ratio, with a control signal flat, not every such curve was filed as active; inconclusive = small, poorly fitted or top-dose-only effect, or effect the other way, or a change in a side signal; the % refers to the signal ratio; note: potency is the fitted concentration of half-maximal effect; % is set by controls: 0 for no effect and ±100 for the full control effect
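Read-out is the ratio of GFP to DsRed2 object intensity, acquired by 488 nm laser-scanning cytometry on HeLa lamin A-EGFP minigene reporter cells. Compound incubation 48 hrs at 37 °C in Opti-MEM with 2% FBS; DMSO 0.5% final.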
Luc counter = Kinase-Glo luciferase inhibition (counter-screen); Kinase-Glo luciferase, ATP luminescence, 8 min; Potency, µM (titrated, usually from 38.3 µM), for the others: at the top dose activity change, negative = inhibition, actives largely listed as inhibitors; 200,000 tested, 0.28% active; AID 1379; active = well fitted inhibition curve with a large enough effect; inconclusive = small, poorly fitted or top-dose-only effect; note: potency is the fitted concentration of half-maximal effect; % is set by controls: 0 for no effect and ±100 for the full control effect; nearly all actives have a fitted effect of over 60% in size
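Substrate mix (final 50 mM imidazole pH 7.2, 50 mM KCl, 7 mM MgCl2, 10 uM ATP, 0.01% Tween 20, 0.05% BSA) plus pin-tool compound, then Kinase-Glo detection mix; 8 min ambient, luminescence read.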
ALDH1A1 inh-1 = blocks purified human ALDH1A1 activity; AID 1030; Potency, µM (doses to about 75.3 µM), for inactives: at the highest dose activity, negative = inhibition, most hits filed as inhibitors; Purified ALDH1A1, NADH fluorescence, propionaldehyde substrate; 220,000 tested, 7.3% active; P00352; active = well fitted inhibition curve with a large enough effect, not every such curve was filed as active; inconclusive = small, poorly fitted or top-dose-only effect, or another doubt; inactive = no such curve, though single readings can be large or run the other way;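 note: potency is the fitted concentration of half-maximal effect; plate controls were no enzyme wells and a reference inhibitor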
Target sequence (P00352 whole entry, looked up): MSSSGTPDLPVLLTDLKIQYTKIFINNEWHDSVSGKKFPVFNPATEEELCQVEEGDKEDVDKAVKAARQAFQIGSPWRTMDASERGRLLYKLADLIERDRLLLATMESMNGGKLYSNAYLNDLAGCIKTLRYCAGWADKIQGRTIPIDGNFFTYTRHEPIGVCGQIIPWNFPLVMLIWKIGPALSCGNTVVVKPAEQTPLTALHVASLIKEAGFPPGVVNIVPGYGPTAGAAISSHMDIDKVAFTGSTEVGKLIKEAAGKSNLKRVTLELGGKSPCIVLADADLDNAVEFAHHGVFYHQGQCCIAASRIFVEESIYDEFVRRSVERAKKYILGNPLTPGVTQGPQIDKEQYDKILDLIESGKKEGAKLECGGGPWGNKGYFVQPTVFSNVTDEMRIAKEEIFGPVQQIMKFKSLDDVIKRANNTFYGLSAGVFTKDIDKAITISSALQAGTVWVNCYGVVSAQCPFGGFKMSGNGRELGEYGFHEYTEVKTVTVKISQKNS
PNC assembly inh = inhibitors of perinucleolar compartment assembly. 140,000 tested, 3.1% active. activity change (PNC), negative = inhibition, % at 10 µM. PC3M PTB-GFP, PNC prevalence imaging, 16 h; hits give low values. AID 2417;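 active = readout at or below -70, meaning at least 70% loss of cells showing the perinucleolar compartment, a nuclear body marking cancer cells; inconclusive = readout between -30 and a set limit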;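 note: plate controls were DMSO wells for no effect and camptothecin positive control wells for full effect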
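PC3M cells stably expressing PTB-GFP, 750–1000 cells/well, treated 16 h at 37 °C with compound (23 nl of library stock), in duplicate. After paraformaldehyde fixation and Hoechst stain, imaged at 20x; PNC prevalence scored by image analysis.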
HPGD inh = inhibitors of human 15-hydroxyprostaglandin dehydrogenase (HPGD); Potency, µM, for the others: at the highest dose activity change, negative = inhibition, actives largely listed as inhibitors; AID 894; purified HPGD, NADH fluorescence kinetic, PGE2 substrate; P15428; 150,000 tested, 4.3% active; active = well fitted inhibition curve with a large enough effect, not every such curve was filed as active; inconclusive = small, poorly fitted or top-dose-only effect, or another doubt; inactive = no such curve, though single readings can be large or run the other way; note: potency is the fitted concentration of half-maximal effect; % is set by controls: 0 for no effect and ±100 for the full control effect
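NADH formation kinetics: reaction with 30 uM PGE2 and 1 mM NAD+ (final), 20 nM enzyme, Tris-HCl pH 8 with Tween 20, after 15 min compound preincubation at room temperature. Fluorescence change, last versus first of five reads.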
HPGD inh conf = human HPGD enzyme inhibition, confirmation; shares compounds with HPGD inh; recombinant HPGD, NADH fluorescence, PGE2 substrate; Potency, µM (top dose mostly 57.1 µM), without a hit: at the top dose activity change, negative = inhibition, hits mostly inhibitors; 90 tested, 90% active
ALDH1A1 inh-2 = Inhibits human ALDH1A1, confirmation and counter-screen; shares compounds with ALDH1A1 inh-1; purified ALDH1A1, NADH fluorescence, propionaldehyde/NAD+; Potency, µM (highest dose often 57.1 µM), inactives show top-dose activity change, negative = inhibition, hits mostly inhibitors; 90 tested, 90% active
Active calls of the source: *; u = inconclusive; x = no result shown; [ ] = dose if it differs, or a comment. Rows were chosen to be rich in hits. Some 10% of all compounds tested hit in one or more screens of this group. Unless noted, calls come from the whole dose curve.

SMILES	LMNA splice mod	Luc counter	ALDH1A1 inh-1	PNC assembly inh	HPGD inh	HPGD inh conf	ALDH1A1 inh-2
COc1ccc(N(CC(=O)NCc2cccs2)S(=O)(=O)c2c(C)nn(C)c2C)cc1	5.3%	5.2%	u	39.1	-7.8%	x	x
Cc1ccc(C)c(S(=O)(=O)Nc2cc(SCC(=O)O)c(O)c3ccccc23)c1	u	0.3%	25.1µM*	-5.1	0.891µM*	0.398µM*	x
Cc1ccc2[nH]c3c(c2c1)CN(C(=O)CN1CCN(Cc2ccc4c(c2)OCO4)CC1)CC3	-4.1%	-1.0%	u	-0.6	-12.9%	x	x
N=C(N)CCNC(=O)[C@@H]1CCC(N)=N1	x	-1.6%[7.66 µM]	12.9%[13.5 µM]	x	-6.8%	x	x
CCc1ccc(NC(=O)C(CC)Sc2nc3cc4c(cc3c(=O)n2Cc2ccco2)OCO4)cc1 (centres undefined)	20.4%	-2.3%	0.398µM*	-16.5	-8.1%	x	0.224µM*
O=C(CN1CCN(C2CCCCC2)CC1)Nc1ccccc1-c1ccccc1	-6.9%	5.4%	6.31µM*	-17.6	0.4%	x	u
CC(C)CO/N=C1/C[C@@H](O)[C@@H](O)[C@@H]2[C@@H]3C(=O)N(Cc4ccc5c(c4)OCO5)C(=O)[C@H]3CC[C@H]12	x	x	-13.5%[13.5 µM]	x	x	x	x
O=c1c2ccccc2sn1-c1ccccc1	-11.6%	-19.5%	4.47µM*	-11.9	0.562µM*	0.447µM*	x
CCN(CC)C(=O)CN1C(=O)C(=O)c2ccccc21	14.2%[46 µM]	-0.3%	0.02µM*	x	x	x	0.0891µM*
O=C(CSc1nc2ccccc2s1)N1CCOCC1	-8.9%	-0.1%	u	16.0	-28.5%	x	x
O=C1C(=O)N(Cc2ccc(Cl)c(Cl)c2)c2ccccc21	x	-2.1%	0.0501µM*	x	-27.4%	x	0.0794µM*
CCOc1ccc(NC(=O)CN2CCN(CC(=O)c3ccc(OCC)cc3)CC2)cc1	9.7%	-1.0%	1.41µM*	3.7	-20.3%	x	4.47µM*
O=C(CN1C(=O)C(=O)c2ccccc21)NCCc1ccccc1	x	-0.7%	0.0891µM*	x	x	x	0.0631µM*
COc1ccc(C(=O)c2ccccc2O)c(O)c1	u	-4.4%	-5.8%	x	0.501µM*	1µM*	x
COc1ccc(CNc2cc(-c3ccccc3CN(C)C)ncn2)c(OC)c1	27.9%	-3.6%	-6.0%	x	-4.3%	x	x
COc1ccc(-n2nc3c(c2NC(=O)C2CC2)CS(=O)C3)cc1 (centres undefined)	4.2%	-0.3%	-2.6%	-1.5	-4.5%	x	x
Cc1ccc(CN(c2ccc(C(=O)N3CCc4ccccc4C3)cc2)S(C)(=O)=O)cc1	u	1.5%	12.3%	u	u	11.2µM*	x
O=C(CSc1nc(-c2ccccc2)nn1C(=O)c1ccccc1)Nc1cccc([N+](=O)[O-])c1	19.1%	-1.4%	22.4µM*	53.6	1.26µM*	2.51µM*	x
Cc1ccc2c(c1)cc(C)c1nnc(SCC(=O)NCc3ccco3)n12	3.4%	-0.8%	1.5%	16.0	-20.8%	x	x
O=C(C1CCC(Cn2c(=S)[nH]c3ccccc3c2=O)CC1)N1CCOCC1 (centres undefined)	u	9.2%	1.9%	9.5	1.58µM*	2.51µM*	x
CCN(CC)C(=O)CSc1nc2ccccc2c(=O)n1CCC(=O)NCc1ccc(F)cc1	-2.2%	1.7%	1µM*	3.3	u	x	1.99µM*
COC(=O)NC(CC(C)=O)c1ccc2c(c1)OCO2 (centres undefined)	x	x	9.4%[13.5 µM]	x	x	x	x
CCC(Sc1nc2cc(OC)c(OC)cc2c(=O)n1Cc1ccco1)C(=O)NCCOC (centres undefined)	-4.1%	0.9%	0.794µM*	17.2	-11.9%	x	0.251µM*
NC(N)=N/N=C/c1ccccc1	-2.6%	0.8%	-4.1%	17.6	-8.0%	x	x
COC(=O)C/C=C/[C@@H](C)[C@H](OC)c1c(Br)ccc2c1OCO2	x	-0.5%	1.2%	x	-16.0%	x	x
Cc1ccc(S(=O)(=O)NCc2ccc(C(=O)N3CCc4ccccc4C3)cc2)cc1	u	-1.5%	u	21.1	1.41µM*	2.24µM*	x
